# A selection: hits, their analogues and other compounds. The true share with any hit is near 3.3%.
# esBAF inh – Bmi1 luciferase reporter increase in mESCs, primary screen, esBAF inhibitor project, mouse ES cells, Bmi1 luciferase knock-in, single point | hit rate 2% among 350,000 | 24 h; 100% = twice the neutral-well signal | reporter increase, % at 12.5 µM; in the data active = activation above about 40%;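 note: 0% = median of the plate's neutral control wells and 100% = double that signal; a rise in the Bmi1 reporter signal indicates esBAF inhibition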
# Gli-Sufu antag – Gli-Sufu pathway antagonists, primary screen, luciferase luminescence, Sufu-KO-LIGHT cells, uHTS; Sufu-KO-LIGHT fibroblasts, Gli luciferase reporter luminescence; inhibition, % at 5 µM; hit rate 0.74% among 340,000; AID 588413, 2011;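 active = inhibition above about 55%, limit read from the data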;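 note: 0% = DMSO-treated cells and 100% = wells with medium but no cells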
# Jurkat NFkB inh – inhibitors of induced NF-kB luciferase reporter, primary screen, TCR NF-kB activation inhibitor project, cell-based, luminescence, uHTS; Jurkat, PMA/ionomycin-induced NF-kB luciferase reporter; AID 435003, 2010; inhibition, % at 4 µM; hit rate 0.53% among 330,000; in the data active = inhibition above about 50%
# 697 NFkB inh – inhibitors of PMA/ionomycin-induced NF-kB reporter, 697 cells, primary screen, B-cell NF-kB inhibitor project, cell-based, luminescence, uHTS; hit rate 0.33% among 330,000; AID 435022, 2010; 697 B-cell NF-kB luciferase reporter, 16 h; inhibition, % at 4 µM; in the data active = inhibition above about 35%
# SMARCA2 activ – SMARCA2 (BRM) function activators, primary screen, cell-based, luminescence, high throughput; hit rate 1% among 370,000; activation, % at 9.1 µM; AID 652017, 2013; MG213 cells, MMTV-luciferase reporter, dexamethasone, overnight; in the data active = activation above about 7.8%;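 note: 0% = vehicle wells and 100% = reference activator wells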
# Gli-Sufu confirm – Gli-SUFU pathway antagonists, confirmation, single concentration, luciferase luminescence, Sufu-KO-LIGHT cells | Gli luciferase reporter | inhibition, % at 5 µM | shares compounds with Gli-Sufu antag | hit rate 40% among 2,500;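 active = mean inhibition at 5 µM reaching about 45%, limit read from the data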;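 note: plate controls were DMSO-treated cells for no effect and wells lacking cells for full effect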
# Gli cytotox – cytotoxicity in Sufu-KO-LIGHT cells, confirmation, cytotoxicity control for Gli-SUFU antagonist project, cell-based, ATP luminescence, single concentration. shares compounds with Gli-Sufu antag. cytotoxicity, % at 5 µM. hit rate 32% among 2,500;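 active = mean cytotoxicity at 5 µM above about 25%, limit read from the data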;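 note: cells exposed to compound overnight for roughly 16 to 18 hours; plate controls were DMSO wells with cells for no effect and medium without cells for full effect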
# Wnt3a cs – Wnt3a reporter signal inhibition, confirmation, counter-screen for Gli-SUFU antagonist project, Wnt-LIGHT cells, luminescence, single concentration. shares compounds with Gli-Sufu antag. Wnt3a-driven luciferase reporter. inhibition, % at 6.25 µM. hit rate 20% among 2,500. AID 651995, 2013;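 active = mean inhibition above about 25%, limit read from the data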
# * = called active by the depositor; x = not tested or not shown.
SMILES,esBAF inh,Gli-Sufu antag,Jurkat NFkB inh,697 NFkB inh,SMARCA2 activ,Gli-Sufu confirm,Gli cytotox,Wnt3a cs
CNC(=O)C[C@H]1CC[C@H]2[C@H](COc3ccc(NC(=O)Nc4c(C)noc4C)cc3C(=O)N2C)O1,-1,x,x,x,x,x,x,x
CCOC(=O)CN(C(=O)CSc1nnc(-c2cccc(OC)c2)o1)c1ccc(F)cc1,12,99*,-5,6,2,11,11,-36
CC1=C(C(=O)Nc2ccccc2C)C(c2ccc(C)o2)C2=C(CCCC2=O)N1 (configuration not stated),2,97*,-10,-24,-2,15,6,35*
Cc1[nH]c2ccccc2c1C(=O)CSc1nc2cc(S(=O)(=O)N3CCCCC3)ccc2o1,x,55*,18,-20,-3,42,13,23
COc1ccc(C2CC(C(F)(F)F)n3nc(C(=O)NCc4c(C)nn(C)c4C)c(Cl)c3N2)cc1 (configuration not stated),-7,61*,14,-44,-4,50*,42*,-1
COc1ccc(C(=O)N/N=C/c2ccc(N3CCOCC3)o2)cc1OC,x,-12,-15,0,0,x,x,x
Nc1ccc(C(=O)N/N=C\c2cc(N=Nc3cccc4ccccc34)ccc2O)cc1,-39,67*,7,-57,-2,65*,40*,59*
C[C@@H]1CN([C@@H](C)CO)C(=O)c2cc(-c3ccccc3F)cnc2O[C@@H]1CN(C)Cc1ccccc1,3,x,x,x,x,x,x,x
Cc1ccc(NC(=O)Nn2cnnc2)c(C)c1,-1,55*,15,12,-1,31,8,10
C[C@H]1CCCCO[C@H](CN(C)S(=O)(=O)c2ccc(Cl)cc2)[C@@H](C)CN([C@@H](C)CO)C(=O)c2cc(NS(=O)(=O)c3cccs3)ccc2O1,5,x,x,x,x,x,x,x
CCOc1ccc2nc(NC(=O)CSc3nnnn3C3CCCCC3)sc2c1,8,71*,7,11,0,6,11,-84
O=C([C@@H]1[C@@H](CO)[C@@H]2Cn3c(ccc(-c4ccncc4)c3=O)[C@H]1N2Cc1cccnc1)N1CCOCC1,5,x,x,x,x,x,x,x
C[C@H]1CN([C@@H](C)CO)S(=O)(=O)c2ccc(C#Cc3cccnc3)cc2O[C@H]1CN(C)C,1,x,x,x,x,x,x,x
CO[C@@H]1CN(C)C(=O)c2ccc(NC(=O)C3CC3)cc2OC[C@H](C)N(Cc2ccc(F)cc2)C[C@H]1C,11,x,x,x,x,x,x,x
O=C(CSc1nc2c([nH]c3ccccc32)c(=O)n1-c1ccccc1)N1CCOCC1,-39,8,-29,-24,3,x,x,x
O=S(=O)(c1ccc(S(=O)(=O)N(Cc2ccccc2)Cc2ccco2)cc1)N1CCCC1,0,-2,-12,-2,2,x,x,x
Cc1cc(C)cc(NC(=O)C2CCN(S(=O)(=O)c3ccc4c(c3)NC(=O)C(C)S4)CC2)c1 (configuration not stated),3,5,17,-1,-3,x,x,x
O=C(NCCCN1CCOCC1)c1cc(-c2ccc(Cl)c(Cl)c2)on1,-2,-5,3,7,-5,x,x,x
CC1CCN(S(=O)(=O)c2ccc(NC(=O)Cc3ccccc3)cc2)CC1,8,56*,13,-9,-3,20,23,-17
CCOC(=O)N1CCN(C(=O)CCCCCn2c(=S)[nH]c3ccsc3c2=O)CC1,x,69*,-5,14,-4,27,2,26*
O=C(Cn1nnc(-c2ccccc2)n1)N/N=C/c1cccc([N+](=O)[O-])c1,x,50,22,-3,4,21,0,-4
CCOC(=O)N1CCN(Cc2ccc(O)c3ncccc23)CC1,x,26,3,-8,1,x,x,x
C[C@@H]1CN([C@@H](C)CO)C(=O)c2cc(Br)cnc2O[C@@H]1CN(C)C(=O)C1CC1,-8,x,x,x,x,x,x,x
C[C@H]1COC(=O)[C@@H](NC(=O)OCC2c3ccccc3-c3ccccc32)C/C=C\C[C@H](CC(=O)NCCO)C(=O)N1,-17,48,-5,-1,0,x,x,x
c1ccc(Cc2cc(-c3ccccc3)on2)cc1,66*,96*,-58,-53,2,-68,19,-144
SMILES,esBAF inh,Gli-Sufu antag,Jurkat NFkB inh,697 NFkB inh,SMARCA2 activ,Gli-Sufu confirm,Gli cytotox,Wnt3a cs
CC(C)c1onc(C(=O)Nc2cccc(Cl)c2)c1[N+](=O)[O-],x,-10,-4,-16,0,x,x,x
O=C(c1cc(-c2ccc(O)cc2)on1)N1CCCC1,-23,-63,-99,-108,6,x,x,x
COc1ccccc1C(=O)Nc1ccc2c(c1)OC[C@@H](C)N(CC1CC1)C[C@H](C)[C@@H](OC)CN(C)C2=O,6,x,x,x,x,x,x,x
O=C(/C=C/c1ccccc1)c1ccc2c(c1)OCO2,21,-8,-43,-25,2,x,x,x
CC(=O)/C=C1\N(C)c2ccc(C)cc2C1(C)C,x,61*,15,4,-3,61*,29*,30*
CCN1[C@@H]2c3ccc(-c4ccccc4)c(=O)n3C[C@H]1[C@H](CO)[C@H]2C(=O)NC1CCC1,1,x,x,x,x,x,x,x
CC(C)(C)n1ncc2c(=O)n(Cc3cccc(Cn4cnc5c(cnn5C(C)(C)C)c4=O)c3F)cnc21,-14,77*,-2,-1,2,78*,38*,18
Cc1cc(-n2c(SCc3ccccc3F)nc3n[nH]c(C)c3c2=N)ccc1Cl,-3,53,-1,10,3,25,5,-38
NC(=O)c1c(NC(=O)c2cccnc2)sc2c1CCCC2,x,-2,-26,-43,-2,x,x,x
Nc1ccc(O)c2c1C(=O)c1ccccc1C2=O,2,-10,-18,-11,3,x,x,x
CO[C@H]1CN(C)C(=O)c2ccc(NC(=O)Nc3ccccc3Cl)cc2OC[C@@H](C)NC[C@@H]1C,6,x,x,x,x,x,x,x
Cc1cccc(OCCC(=O)Nc2ccc(C)c(S(=O)(=O)N3CCCCC3)c2)c1,x,62*,x,x,-7,22,22,-32
COc1ccc(-n2c(C)cc(C(=O)CN3C(=O)c4ccccc4C3=O)c2C)cc1,x,96*,-3,-11,-2,-3,10,-41
Oc1ccc(Cl)cc1-c1cc(-c2ccco2)[nH]n1,11,-13,-13,0,0,x,x,x
CCOc1ccc(N(CC(=O)Nc2ccccc2)S(C)(=O)=O)cc1,x,-5,-2,1,2,x,x,x

# Assay outcomes from PubChem BioAssay.
